# According to PubChem BioAssay:
# For some assays here: Measured potencies and affinities stand elsewhere. Calls of active or inactive are those of the source. Unless noted, no rule for the calls is given here.
# Tests used:
# [1] = target: Cell division control protein 42 homolog (Homo sapiens) (UniProt P60953); assay: inhibition of fluorescent GTP binding to constitutively active Cdc42 – biochemical, multiplex bead flow cytometry, Bodipy-FL-GTP, dose response (AID 1333;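 active = fitted half-maximal concentration within the tested dose range, moderate curve steepness, a statistically real signal drop, and little compound fluorescence or tag-binding interference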)
# [2] = target: Cell division control protein 42 homolog (Homo sapiens) (UniProt P60953); assay: inhibition of fluorescent GTP binding to wildtype Cdc42 – biochemical, multiplex bead flow cytometry, Bodipy-FL-GTP, dose response (AID 1334;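 active = fitted half-maximal concentration within the tested range, moderate curve steepness, significant signal drop, and little compound fluorescence or bead-linkage interference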); details: bead-based flow cytometry, Bodipy-FL-GTP binding to GST-Cdc42; at 100 µM (top of the series) unless noted
# [3] = target: GTPase HRas (Homo sapiens) (UniProt P01112); assay: Ras wt fluorescent GTP loading blockade – biochemical, wildtype, multiplex bead flow cytometry, dose response (AID 1335;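 active = fitted half-maximal concentration within 10 nM to 100 µM, steepness 0.5 to 2, significant signal drop, low assay interference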); details: bead-based flow cytometry, Bodipy-GTP binding to GST-Ras; at 100 µM (top of the series) unless noted
# [4] = test system: Ras-related protein Rab-7a (dog), GTP binding; assay: blockers of fluorescent GTP binding to Rab7 – biochemical, wildtype, multiplex bead flow cytometry, dose response (AID 1336)
# [5] = target: GTPase HRas (Homo sapiens) (UniProt P01112); assay: blockade of GTP loading onto mutant Ras – biochemical, activated mutant, multiplex bead flow cytometry, dose response (AID 1341;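 active = dose-response curve with midpoint inside the tested range, moderate steepness, significant amplitude and little compound fluorescence or bead-attachment interference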;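 also: GST-tagged constitutively activated Ras mutant immobilized on beads and multiplexed with other GTPases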)
# [6] = target: Ras-related C3 botulinum toxin substrate 1 (Homo sapiens) (UniProt P63000); assay: inhibition of wildtype Rac1 nucleotide loading – biochemical, multiplex bead flow cytometry, dose response (AID 1340;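 active = dose curve with midpoint inside tested range, moderate steepness, plateau gap beyond fit error, low compound glow and bead-link interference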); details: GST-Rac1 beads, Bodipy-FL-GTP binding; at 100 µM (top of the series) unless noted
# Chain of GTPase HRas (Homo sapiens) (P01112 whole entry, looked up): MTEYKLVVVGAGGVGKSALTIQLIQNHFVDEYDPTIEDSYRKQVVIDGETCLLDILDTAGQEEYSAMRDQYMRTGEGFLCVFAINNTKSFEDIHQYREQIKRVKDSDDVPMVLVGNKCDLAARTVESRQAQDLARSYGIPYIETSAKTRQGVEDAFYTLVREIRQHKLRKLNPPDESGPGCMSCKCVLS
# Chain of Cell division control protein 42 homolog (Homo sapiens) (P60953 whole entry, looked up): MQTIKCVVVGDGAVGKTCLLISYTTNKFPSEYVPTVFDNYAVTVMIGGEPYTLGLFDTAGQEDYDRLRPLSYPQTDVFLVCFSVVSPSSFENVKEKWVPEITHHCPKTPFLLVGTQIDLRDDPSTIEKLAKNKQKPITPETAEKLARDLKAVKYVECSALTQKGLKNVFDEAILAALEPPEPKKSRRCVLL
SMILES,outcome [1],"fluorescence, percent of control (lower = inhibition) [2] [%]","GTP binding, percent of control [3] [%]",outcome [4],outcome [5],"GTP binding signal, raw median fluorescence (lower = inhibition) (MCF (arbitrary fluorescence units)) [6]"
COc1ccc(-c2nnc(SCC(=O)c3cccs3)o2)cc1,inactive,94.6,141,inactive,inactive,
Cc1ccc(-n2c(=O)cc(N3CCc4ccccc4C3)[nH]c2=O)cc1,inactive,58.7,,inactive,inactive,251
CCC(C(=O)NC1CCCC1)N(C(=O)Cn1nnc(-c2ccc(C)o2)n1)c1cnc2ccccc2c1 (centres undefined),inactive,,60.1,inactive,inactive,194
CCOC(=O)CN(C(=O)CSc1nnc2c(n1)[nH]c1ccc(OC)cc12)c1ccc(F)cc1,inactive,47.9,58.9,inactive,inactive,
Cc1ccc(NC(=O)C2=C(c3ccccc3)S(=O)(=O)CCS2(=O)=O)cc1,,22.2,79.3,inactive,inactive,222
CCOC(=O)Cn1nnnc1C(C(C)C)N(Cc1cccs1)Cc1cc2cc(C)ccc2[nH]c1=O (centres undefined),inactive,,181,inactive,inactive,181
CN1C(=O)N(C)c2ccc(C=O)c3cccc1c23,inactive,36.5,82.8,inactive,inactive,
O=C(NC1CCCCC1)c1cc([N+](=O)[O-])[nH]n1,inactive,37.3,80.1,inactive,inactive,
O=C(NCc1ccc2c(c1)OCO2)c1ccc(CSCc2cccc(Cl)c2)o1,,31,76.4,inactive,inactive,266
COc1ccc(Cl)cc1NCc1sc(C(=O)O)cc1C,inactive,62.5,84.3,inactive,inactive,
COc1cccc(-n2nnnc2S(C)(=O)=O)c1,,34,59.3,inactive,inactive,157
CCn1cc(C=C2C(=O)c3ccccc3C2=O)c2ccccc21,inactive,40.2,,inactive,inactive,161
O=C(O)c1cc(Sc2ccc(Cl)cc2)nc2ccccc12,,55.8,81.1,inactive,inactive,29
Cc1sc2nc3ccc(NCc4ccco4)nn3c(=O)c2c1C,inactive,,57.4,inactive,inactive,
CCn1nc(C(=O)OCC(=O)c2cc(C)n(Cc3cccs3)c2C)c2ccccc2c1=O,inactive,46.9,64.2,inactive,inactive,
O=C(C#Cc1ccc(F)cc1)c1ccc([N+](=O)[O-])cc1,,39.2,142,inactive,inactive,48.4
CCOC(=O)c1nc(Nc2ccc(C(C)=O)cc2)c2ccccc2n1,inactive,36,80.4,inactive,inactive,
O=C(Nc1nc(-c2ccc(S(=O)(=O)N3CCCC3)cc2)cs1)c1ccco1,inactive,49.8,118,inactive,inactive,
